Reference: PubChem BioAssay AID623870 (Broad Institute, 2012)
Out of some 390,000 compounds screened, about 2,600 (0.67%) were called active. The list comes from a sample in which actives are over-represented; it also holds similar structures and randomly drawn compounds. A number with no mark means an inactive call.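 Rule for the calls: active = mean inhibition of replicates at least 50% and at least half of replicates each reaching 50%; inconclusive = half or more replicates reach 50% but mean below 50%; inactive = the rest.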

target: Transforming acidic coiled-coil-containing protein 3 (Homo sapiens) (UniProt Q9Y6A5); assay: inhibitors of ARNT PAS-B binding to TACC3 – biochemical, AlphaScreen, single concentration, primary screen (AID 623870); settings: AlphaScreen His-ARNT PAS-B/GST-TACC3 binding, luminescence; at 9.99 µM; stronger effect = higher value; TACC3 fragment carries E629A point mutation;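 note: 0% = complete ARNT plus TACC3 wells and 100% = ARNT alone without TACC3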

SMILES	inhibition
CCOC(=O)c1cn[nH]c1NC(=S)Nc1ccccc1	-4.6%
CCOC(=O)C1=C(O)/C(=C/c2cc(C)n(-c3ccccc3)c2C)N=C1C	27.3% (active)
C[C@@H]1CN([C@@H](C)CO)C(=O)c2cccc(NC(=O)Nc3ccc(C(F)(F)F)cc3)c2O[C@@H]1CN(C)S(=O)(=O)c1cccs1	-2.19%
N/C(Cc1ccc([N+](=O)[O-])cc1)=N\OC(=O)COc1ccc2ccccc2c1	1.55%
CC[C@]1(O)CC2CN(CCc3c([nH]c4ccccc34)[C@@](C(=O)OC)(c3cc4c(cc3OC)N(C=O)[C@H]3[C@@](O)(C(=O)OC)[C@H](OC(C)=O)[C@]5(CC)C=CCN6CC[C@]43[C@@H]65)C2)C1 (some centres undefined)	52.9% (active)
O=C(c1cccs1)N(C(=O)c1cccs1)c1ccccn1	0.575%
C[C@@H]1CN([C@H](C)CO)C(=O)c2cc(C#CC3(O)CCCC3)cnc2O[C@H]1CN(C)Cc1ccncc1	-3.19%
C/C(=N/NC(=O)CSc1ccccn1)c1ccc([N+](=O)[O-])cc1	-1.61%
CO[C@@H]1CC[C@@H]2CCOc3ccc(C#N)cc3C(=O)N(C)C[C@H](c3ccccc3)CC(=O)N(C)C[C@H]1O2	-7.48%
CCNC(=O)[C@H]1[C@H](CO)[C@H]2Cn3c(ccc(-c4cccc(OC)c4)c3=O)[C@H]2N1Cc1nccs1	-9.07%
CO[C@@H]1CN(C)C(=O)c2cc(NS(=O)(=O)c3cn(C)cn3)ccc2OC[C@@H](C)NC[C@H]1C	1.1%
CNC(=S)N/N=C/c1ccc(N2CCOCC2)s1	46.8% (active)
CN(C)C(=O)C[C@@H]1CC[C@H](NC(=O)NC2CCCCC2)[C@@H](CO)O1	-17%
Cc1cccc(-n2cnc(C(=O)NNC(=S)Nc3ccccc3)c2)n1	70.3% (active)
C[C@@H](NC(=O)C[C@@H]1C[C@H]2c3cc(NC(=O)C4CCC4)ccc3O[C@H]2[C@@H](CO)O1)c1ccccc1	-9.96%
Cc1ccc(S(=O)(=O)N2C[C@@H](O)COC[C@@H]3O[C@@H](CC(=O)N[C@H]4CCN(Cc5ccccc5)C4)CC[C@H]32)cc1	-6.23%
CNC[C@H]1OCCCC[C@H](C)Oc2ccc(NS(C)(=O)=O)cc2C(=O)N([C@@H](C)CO)C[C@H]1C	-0.797%
C[C@H]1CN([C@@H](C)CO)C(=O)c2cc(/C=C/c3ccccc3)cnc2O[C@H]1CN(C)Cc1cccc(C(=O)O)c1	-2.95%
CCN(CC)c1ccc(/C=N/Nc2nc(C)cc(C)n2)c(O)c1	69.4% (active)
CCCN1[C@H](C(=O)N[C@H](C)c2ccccc2)[C@@H](CO)[C@@H]2Cn3c(ccc(-c4cccc(F)c4)c3=O)[C@@H]21	2.44%
CO[C@@H]1CN(C)C(=O)c2ccc(NC(=O)NC(C)C)cc2OC[C@@H](C)N(C(=O)NC(C)C)C[C@H]1C	-3.87%
N#CC1=C(N)Oc2c(ccc3cccnc23)C1c1ccncc1 (centres undefined)	71.2% (active)
O=C(Nc1ccc(S(=O)(=O)N2CCOCC2)cc1)c1ccc2ncsc2c1	8.14%
COc1ccc(S(=O)(=O)Nc2cccc3c2O[C@@H](CN(C)S(=O)(=O)c2ccccc2)[C@@H](C)CN([C@@H](C)CO)C3=O)cc1	1.77%
C[C@H](CO)N1C[C@H](C)[C@@H](CN(C)C(=O)C2CCC2)Oc2cc(C3=CCCCC3)ccc2S1(=O)=O	7.82%

SMILES	inhibition
CCOc1ccc(N/C(N)=N/c2nc(C)c(C)c(=O)[nH]2)cc1	-20.7%
CCS(=O)(=O)N1CCCCN2[C@@H](CO)[C@@H](c3ccc(-c4ccccc4)cc3)[C@@H]2C1	-0.151%
CO[C@@H]1CN(C)C(=O)c2cc(NC(=O)C3CC3)ccc2OC[C@@H](C)N(Cc2nccs2)C[C@@H]1C	-5.42%
CCCC#Cc1ccc2c(c1)O[C@@H](CN(C)S(=O)(=O)c1cccc(OC)c1)[C@H](C)CN([C@@H](C)CO)S2(=O)=O	4.74%
Cc1cc(C(=O)Nc2ccc3c(c2)C(=O)N(C)[C@@H]2CC[C@H](CC(=O)NC4CCCC4)O[C@@H]2CO3)no1	-1.61%
COc1ccc(-c2ccc3c(c2)O[C@H](CN(C)Cc2ccccc2C(=O)O)[C@H](C)CN([C@@H](C)CO)S3(=O)=O)cc1	5.2%
C[C@H]1CN([C@@H](C)CO)C(=O)c2cc(C3=CCCC3)cnc2O[C@@H]1CN(C)C(=O)c1ccccc1	-1.02%
COc1cc(C2C(C(=O)Nc3ccccc3OC)=C(C)Nc3ncnn32)ccc1O (centres undefined)	7.59%
C/C(=N/N1CCN(Cc2cccc3ccccc23)CC1)c1cccnc1	3.31%
Cc1ncc(CO)c(/C=N/NC(=O)c2cccc(S(=O)(=O)N3CCCC3)c2)c1O	75.9% (active)
C[C@@H](O)C#Cc1cnc2c(c1)C(=O)N([C@@H](C)CO)C[C@H](C)[C@H](CN(C)Cc1cncnc1)O2	-0.882%
COc1cccc(NC(=O)C[C@H]2CC[C@@H]3[C@H](COc4ccc(NC(C)=O)cc4C(=O)N3C)O2)c1	13%
CC1CCN(S(=O)(=O)c2nnc(NC(=O)COc3ccccc3F)s2)CC1	31.3%
CN(C)c1ccc2c(c1)[C@H]1C[C@H](CC(=O)O)O[C@H](CO)[C@H]1O2	22.1%
COc1cc(C(=S)NCc2ccccc2)cc(Br)c1O	49.6% (active)
CNC[C@H]1Oc2cc(C#Cc3ccccc3)ccc2S(=O)(=O)N([C@@H](C)CO)C[C@@H]1C	21.9%
Cc1ccc(NC(=O)C2CC2c2ccccc2)cc1 (centres undefined)	-4.03%
COc1ccccc1C1C(C#N)=C(N)Oc2c1c(-c1ccccc1)nn2-c1ccccc1 (centres undefined)	2.34%
Cc1cc(C(=O)N/N=C/c2cc([N+](=O)[O-])cc(C)c2O)n[nH]1	64.3% (active)
Cn1c(N)c(C(=O)COC(=O)c2ccc3ccccc3c2)c(=O)n(C)c1=O	-4.71%
O=c1nc2s/c(=C\c3ccco3)c(=O)n2nc1Cc1ccccc1	67.7% (active)
COc1ccccc1-c1ccc([C@@H]2[C@@H](CO)N3CCCCN(C(=O)c4ccncc4)C[C@@H]23)cc1	-0.716%
CCC(=O)N(C)C[C@H]1Oc2cc(-c3ccccc3F)ccc2S(=O)(=O)N([C@H](C)CO)C[C@@H]1C	-1.89%
CC(C)CC#Cc1ccc2c(c1)O[C@H](CN(C)C(=O)c1cccnc1)[C@@H](C)CN([C@H](C)CO)S2(=O)=O	-3.52%
O=C(NC1=CC(=O)c2ccccc2C1=O)c1ccccc1	2.4% (active)

SMILES	inhibition
CCCN(C)C[C@H]1Oc2ncc(C#CCOC)cc2C(=O)N([C@@H](C)CO)C[C@H]1C	-7.68%
COCCNC(=O)C(OC(=O)c1cccs1)c1ccc(F)cc1 (centres undefined)	-9.93%
CC(C)(C)Nc1nc(-c2ccccn2)nc2ccccc12	93% (active)
COc1ccccc1-c1nnc(NC(=O)c2cccc(N3C(=O)CCC3=O)c2)o1	60.7% (active)
O=C(C[C@H]1CC[C@H]2[C@@H](COC[C@H](O)CN2Cc2ccncc2)O1)NCC1CC1	14.4%
Cn1c(SCC(=O)C(C)(C)C)nnc1-c1ccccn1	13.6%
CCc1cc(=O)oc2c(C)c(OCC(=O)NCCN3CCOCC3)ccc12	-0.887%
Cc1noc(C)c1S(=O)(=O)N(C)C[C@H]1OCCCC[C@H](C)Oc2ccc(NS(=O)(=O)c3ccccc3)cc2C(=O)N([C@H](C)CO)C[C@@H]1C	-5.63%
O=C(CCNc1n[nH]c(=O)[nH]c1=O)N/N=C\c1ccc(Br)cc1	1.48%
CC(NC(=O)COc1cccnc1[N+](=O)[O-])c1ccc(Cl)cc1Cl (centres undefined)	1.05%
C#CCOCCOCCOCCNc1nc(N2CCN(C(=O)C([C@@H](C)O)n3cc([C@@H](N)CCCCN)nn3)CC2)nc(N2CCN(C(=O)[C@H](CCCCN)n3cc(CN)nn3)CC2)n1 (some centres undefined)	21.2% (active)
C/C(=N\Nc1nc(N2CCOCC2)nc(N2CCOCC2)n1)c1ccc([N+](=O)[O-])cc1	15.4%
COc1ccccc1C(=O)Nc1ccc2c(c1)C(=O)N(C)C[C@@H](OC)[C@@H](C)CN(C)[C@H](C)CO2	5.81%
C[C@@H]1CN([C@@H](C)CO)C(=O)c2cc(-c3cccc(F)c3)cnc2O[C@@H]1CN(C)Cc1ccccc1	1.97%
CCCN1C[C@@H](C)[C@H](OC)CN(C)C(=O)c2ccc(NC(=O)C3CCOCC3)cc2OC[C@@H]1C	-0.135%
CCOc1cccc(/C=N/N2C(=O)CSC2=S)c1O	59.8% (active)
O=C(CCCN1C(=O)c2cccc3cccc(c23)C1=O)N1CCN(Cc2ccc3c(c2)OCO3)CC1	-11.4%
CCCNC(=O)Nc1ccc2c(c1)C(=O)N(C)C[C@@H](OC)[C@@H](C)CN(Cc1ccccn1)[C@@H](C)CO2	-2.12%
COc1cc(NC(=O)CSc2ccc(-c3cccnc3)nn2)cc(OC)c1	-3.2%
COc1ccc2ccccc2c1CNCc1ccccn1	55.2% (active)
CCC(=O)N(C)C[C@H]1Oc2ncc(C#CC(C)C)cc2C(=O)N([C@@H](C)CO)C[C@H]1C	-8.34%
COc1ccc(NC(=O)N(C)C[C@H]2Oc3c(NC(=O)NC(C)C)cccc3C(=O)N([C@@H](C)CO)C[C@H]2C)cc1	-14%
Cc1cc(C(=O)Nc2ccc3c(c2)C(=O)N(C)[C@@H]2CC[C@@H](CC(=O)NC4CCCC4)O[C@@H]2CO3)no1	-5.47%
